The values that follow come from PubChem BioAssay.

Unmarked numbers belong to inactive results. Calls of active or inactive are those of the source. Unless noted, how the calls were made is not given here.

The target of one assay is Homeobox protein Hox-A13 (Mus musculus) (UniProt Q62424). The assay can be described thus: inhibitors of HoxA13-DNA binding, primary screen, biochemical, fluorescence polarization, labeled oligonucleotide (AID 1185). Conditions: 15 min, higher = more signal, called active from +8 up or from −8 down.
Homeobox protein Hox-A13 (Mus musculus), sequence (Q62424 whole entry, looked up): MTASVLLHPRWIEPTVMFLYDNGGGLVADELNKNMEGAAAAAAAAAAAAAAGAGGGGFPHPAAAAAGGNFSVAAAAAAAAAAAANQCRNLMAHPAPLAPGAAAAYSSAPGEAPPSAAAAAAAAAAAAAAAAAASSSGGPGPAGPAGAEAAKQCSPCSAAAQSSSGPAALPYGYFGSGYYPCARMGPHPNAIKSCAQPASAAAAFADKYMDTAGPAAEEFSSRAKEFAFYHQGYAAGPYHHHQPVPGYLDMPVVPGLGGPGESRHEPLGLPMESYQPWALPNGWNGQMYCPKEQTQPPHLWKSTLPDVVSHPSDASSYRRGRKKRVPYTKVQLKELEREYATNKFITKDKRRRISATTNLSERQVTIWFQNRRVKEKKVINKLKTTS
`COc1ccc([Si](C)(C)[C@@H]2[C@@H](CCO)O[C@]3(C(=O)N(Cc4ccccc4)c4ccc(N5C(=O)c6cccc7cccc5c67)cc43)[C@H]2C)cc1`: the z-score was -0.268.
For the compound `COc1cccc(C)c1NC(=O)O[C@H]1[C@H](OC(=O)Nc2ccc3c(c2)OCO3)[C@@H](OC(=O)Nc2ccc3c(c2)OCO3)[C@@H](OC)O[C@@H]1CO`, the z-score was -10.8 (active).
For `Cc1cc(C)c(C(O)C2C=CC3C(=O)N(c4ccccc4)C(=O)C3N2Nc2ccccc2F)c(C)c1` (centres undefined), the z-score is -1.39.
Consider `CCCC1(C(=O)OC)C=C2C(=C(C)C(=O)C2C)CN1` (centres undefined), for which the z-score was -4.88.
Still for that read-out and setting: for `O=C(NCCN1CCOCC1)[C@@H]1c2ccccc2C(=O)N(Cc2ccccc2Cl)[C@H]1c1ccc(CO)cc1` the value was -4.26; for `C=C(/C(=C/C[C@H](OC(C)=O)c1ccc(CO)o1)c1cnc2ccccc2c1)C(C)C`, -6.46.
Regarding `CCOC(=O)C[C@H]1[C@H](OC(=O)Cc2ccc3c(c2)OCO3)[C@@H](NC(=O)c2ccc3ccccc3n2)c2cc(OCCCO)ccc2N1C(=O)c1ccc2ccccc2n1`, the z-score was -2.98.
Regarding `[N-]=[N+]=Nc1ccccc1C[C@]1(C(=O)NCCN2CCOCC2)COC(c2ccc(OCCCO)cc2)=N1`, the z-score was -6.04.
Consider `COc1ccc(CCNC(=O)[C@@H]2c3ccccc3C(=O)N(C3CCCCC3)[C@H]2c2ccc(CO)cc2)cc1`, for which the z-score was -3.32.
As for `COCCOC(=O)N1C(=O)[C@@]2(c3ccccc31)[C@H](C(=O)NC[C@H](O)c1ccccc1)[C@H]1C(=O)O[C@H](c3ccccc3)[C@H](c3ccccc3)N1[C@@H]2c1ccc(O)cc1`, the z-score is -3.48.
Turning to `COC(=O)[C@]1(CCS(=O)(=O)c2ccccc2)N=C(c2ccc(OCCCO)cc2)O[C@@H]1c1ccccc1N=[N+]=[N-]`, the z-score is -3.34.
On the same count and under the same terms, for `CC(C)C(CO)N1C(=O)[C@@H]2C3C(=O)OCCC/C=C\[C@H]3OC23C=CCN(c2ccc4ccccc4c2)C(=O)[C@@H]13` (some centres undefined) the value was -6.34.
For the compound `CN1C2C=C(CCCO)C(C3C(=O)N(C(N)=O)C(=O)C32)C1C1CC1` (centres undefined), the z-score is -7.09.
Take `NCCCCCNC(=O)[C@@H]1C[C@@H]2C(=O)N[C@@H](CCCCN)C(=O)N2[C@@H]1c1ccc(O)cc1`: the z-score is 1.23.
On to `CCCCCC1=C2CNC(C)(C(=O)OC)C=C2C(C)C1=O` (centres undefined), for which the z-score was -5.3.
As to `COc1ccc(CCNC(=O)[C@@]2(c3ccc([N+](=O)[O-])cc3)CC(=O)N(C3CCCCC3)[C@@H]2c2ccc(CO)cc2)cc1`, the z-score is -4.2.
As to `COCCOC(=O)N1C(=O)[C@@]2(c3cc(C#CCC(C(=O)OC)C(=O)OC)ccc31)[C@H](c1ccc(OCCO)cc1)N1[C@H](c3ccccc3)[C@H](c3ccccc3)OC(=O)[C@H]1[C@@H]2C(=O)N1CCc2cc(OC)c(OC)cc2C1`, the z-score is 2.86.
For the compound `O=C(c1ccccc1)N1C(=O)[C@]2(Cc3ccccc31)N=C(c1ccc(OCCCO)cc1)O[C@@H]2c1ccccc1`, the z-score was -5.04.
In the case of `COc1ccc([Si](C)(C)[C@@H]2[C@@H](CCO)O[C@]3(C(=O)N(Cc4ccccc4)c4ccc(N5CCOC5=O)cc43)[C@H]2C)cc1`, the z-score was -1.94.
With `O=C1C2C=CC(C(O)c3ccco3)N(Nc3ccccc3F)C2C(=O)N1c1ccccc1` (centres undefined), the z-score is -1.61.
For the compound `CC(C)(C)OC(=O)COc1cccc(C(=O)CCN2CCOCC2)c1`, the z-score was -1.11.
The same measure, in the same setting: then `CS(=O)(=O)CCOC(=O)C1=CC(CCCO)=CC(c2ccc(CN3CCCC3)cc2)N(Cc2sc3ccccc3c2Cl)C=C1C(=O)OCCS(C)(=O)=O` (centres undefined), with 1.07.
For `COC(=O)[C@@]1(Cc2ccc(F)cc2)[C@H]2c3cc(C(=O)N(C)C)n(CCc4ccc(OC)c(Br)c4)c3C[C@H]2CN1C(=O)c1ccccc1`, the z-score is -5.01.
Turning to `COc1ccc([Si](C)(C)[C@@H]2[C@@H](CC(=O)N3Cc4ccccc4C[C@H]3CO)O[C@]3(C(=O)N(Cc4ccc(N5C(=O)c6cccc7cccc5c67)cc4)c4ccccc43)[C@H]2C)cc1`, the z-score was -1.98.

Tested on in another assay: not listed separately
The assay can be described thus: inhibitors of hydroxyurea-induced Chk1 phosphorylation, primary screen, imaging, HeLa, phospho-Chk1 antibody, percent positive cells (AID 1186). As to conditions: hydroxyurea-induced phospho-Chk1 immunofluorescence imaging, higher = more signal.
`COc1cc2c(cc1O)C(C1CC1)N(Cc1cccc(OC(F)(F)F)c1)CC2` (centres undefined): the z-score was 0.433.
For the compound `C=CC[C@]1(C(=O)N2CCOCC2)COC(c2ccc(OCCCO)cc2)=N1`, the z-score is -0.374.
Turning to `C=CC[C@]1(C(=O)N2CCCCC2)N=C(c2ccc(OCCCO)cc2)O[C@H]1c1ccccc1CN=[N+]=[N-]`, the z-score is -0.707.
Consider `COc1ccc(CCNC(=O)[C@@]2(Sc3ccc(C)cc3)CC(=O)N(Cc3ccccc3C(F)(F)F)[C@@H]2c2ccc(CO)cc2I)cc1`, for which the z-score is 0.17.
On the same count and under the same terms, then `O=C1N(CCS(=O)(=O)c2ccccc2)c2ccccc2[C@H]2OC(c3ccc(OCCCO)cc3)=N[C@@]12Cc1ccccc1`, with -0.37; and `CCCCC[C@H]1OC[C@@]23C=C(Br)[C@@H](CC12)[C@@]1(CO1)C3=O` (some centres undefined), with -0.556.
For `COC(=O)[C@@]1(Cc2ccc(OC)cc2)[C@H]2c3cc(C(=O)N(C)C)n(Cc4ccc(OC(F)(F)F)cc4)c3C[C@H]2CN1C(=O)c1ccccc1`, the z-score was 0.154.
Regarding `CCC#CCN(Cc1ccccc1Br)[C@H](/C=C/C1CC1)[C@@H](O)Cc1ccccc1`, the z-score was -0.887.
On to `CC[C@@H]1O[Si](C(C)C)(C(C)C)c2c1cc(-c1cc(C)c(OC)c(C)c1)nc2-c1ccc(Oc2ccccc2)cc1`, for which the z-score is -0.557.
The same measure, in the same setting: for `CCCNC(=O)[C@@]1(C)c2ccccc2C(=O)N(c2ccc(C)cn2)[C@H]1c1ccc(CO)cc1` the value was 0.0068; for `[N-]=[N+]=Nc1ccccc1[C@@H]1OC(c2ccc(OCCCO)cc2)=N[C@]1(Cc1ccccc1)C(=O)N1CCCCC1`, -0.23.
Regarding `COc1ccc([Si](C)(C)[C@@H]2[C@@H](CCO)O[C@]3(C(=O)N(Cc4ccccc4)c4ccc(N5C(=O)c6cccc7cccc5c67)cc43)[C@H]2C)cc1`, the z-score was -0.991.
`COc1cccc(C)c1NC(=O)O[C@H]1[C@H](OC(=O)Nc2ccc3c(c2)OCO3)[C@@H](OC(=O)Nc2ccc3c(c2)OCO3)[C@@H](OC)O[C@@H]1CO`: the z-score was -0.088.
As for `Cc1cc(C)c(C(O)C2C=CC3C(=O)N(c4ccccc4)C(=O)C3N2Nc2ccccc2F)c(C)c1` (centres undefined), the z-score was 0.153.
As to `CCCC1(C(=O)OC)C=C2C(=C(C)C(=O)C2C)CN1` (centres undefined), the z-score is 0.779.
In the case of `O=C(NCCN1CCOCC1)[C@@H]1c2ccccc2C(=O)N(Cc2ccccc2Cl)[C@H]1c1ccc(CO)cc1`, the z-score is -0.0685.
Still for that read-out and setting: for `C=C(/C(=C/C[C@H](OC(C)=O)c1ccc(CO)o1)c1cnc2ccccc2c1)C(C)C` the value was -0.136; for `CCOC(=O)C[C@H]1[C@H](OC(=O)Cc2ccc3c(c2)OCO3)[C@@H](NC(=O)c2ccc3ccccc3n2)c2cc(OCCCO)ccc2N1C(=O)c1ccc2ccccc2n1`, -0.663; for `[N-]=[N+]=Nc1ccccc1C[C@]1(C(=O)NCCN2CCOCC2)COC(c2ccc(OCCCO)cc2)=N1`, -0.566.
For `COc1ccc(CCNC(=O)[C@@H]2c3ccccc3C(=O)N(C3CCCCC3)[C@H]2c2ccc(CO)cc2)cc1`, the z-score was 0.183.
As to `COCCOC(=O)N1C(=O)[C@@]2(c3ccccc31)[C@H](C(=O)NC[C@H](O)c1ccccc1)[C@H]1C(=O)O[C@H](c3ccccc3)[C@H](c3ccccc3)N1[C@@H]2c1ccc(O)cc1`, the z-score is 0.326.
The same measure, in the same setting: then `COC(=O)[C@]1(CCS(=O)(=O)c2ccccc2)N=C(c2ccc(OCCCO)cc2)O[C@@H]1c1ccccc1N=[N+]=[N-]`, with -0.265; and `CC(C)C(CO)N1C(=O)[C@@H]2C3C(=O)OCCC/C=C\[C@H]3OC23C=CCN(c2ccc4ccccc4c2)C(=O)[C@@H]13` (some centres undefined), with 0.467; and `CN1C2C=C(CCCO)C(C3C(=O)N(C(N)=O)C(=O)C32)C1C1CC1` (centres undefined), with -0.25.
As for `NCCCCCNC(=O)[C@@H]1C[C@@H]2C(=O)N[C@@H](CCCCN)C(=O)N2[C@@H]1c1ccc(O)cc1`, the z-score was -0.484.
`CCCCCC1=C2CNC(C)(C(=O)OC)C=C2C(C)C1=O` (centres undefined): the z-score is 1.37.
Consider `COc1ccc(CCNC(=O)[C@@]2(c3ccc([N+](=O)[O-])cc3)CC(=O)N(C3CCCCC3)[C@@H]2c2ccc(CO)cc2)cc1`, for which the z-score was -0.192.
Still for that read-out and setting: for `COCCOC(=O)N1C(=O)[C@@]2(c3cc(C#CCC(C(=O)OC)C(=O)OC)ccc31)[C@H](c1ccc(OCCO)cc1)N1[C@H](c3ccccc3)[C@H](c3ccccc3)OC(=O)[C@H]1[C@@H]2C(=O)N1CCc2cc(OC)c(OC)cc2C1` the value was -0.0277; for `O=C(c1ccccc1)N1C(=O)[C@]2(Cc3ccccc31)N=C(c1ccc(OCCCO)cc1)O[C@@H]2c1ccccc1`, 0.546.
As for `COc1ccc([Si](C)(C)[C@@H]2[C@@H](CCO)O[C@]3(C(=O)N(Cc4ccccc4)c4ccc(N5CCOC5=O)cc43)[C@H]2C)cc1`, the z-score is -1.29.
Turning to `O=C1C2C=CC(C(O)c3ccco3)N(Nc3ccccc3F)C2C(=O)N1c1ccccc1` (centres undefined), the z-score is 0.456.
Same read-out and setting: then `CC(C)(C)OC(=O)COc1cccc(C(=O)CCN2CCOCC2)c1`, with -0.118.
The same measure, in the same setting: for `CS(=O)(=O)CCOC(=O)C1=CC(CCCO)=CC(c2ccc(CN3CCCC3)cc2)N(Cc2sc3ccccc3c2Cl)C=C1C(=O)OCCS(C)(=O)=O` (centres undefined) the value was 0.316; for `COC(=O)[C@@]1(Cc2ccc(F)cc2)[C@H]2c3cc(C(=O)N(C)C)n(CCc4ccc(OC)c(Br)c4)c3C[C@H]2CN1C(=O)c1ccccc1`, -0.316; for `COc1ccc([Si](C)(C)[C@@H]2[C@@H](CC(=O)N3Cc4ccccc4C[C@H]3CO)O[C@]3(C(=O)N(Cc4ccc(N5C(=O)c6cccc7cccc5c67)cc4)c4ccccc43)[C@H]2C)cc1`, 0.143.
